# Laboratory results: the supplement of paper PMC4466140
# How the values were obtained:
# Experiment in all cases: SPOT peptide array binding signal intensity (averaged, normalized) (arbitrary units (background-subtracted, floor 0; scale differs between SH3 domains)); higher = stronger binding of the SH3 domain to the peptide
# AgAbp1 = target: AgAbp1
# In short: (§1)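 Spot intensities were captured after detection with anti-GST antibody, an HRP-linked anti-mouse secondary and luminol, and quantified with Genespotter. The probes were GST-fused SH3 domains from four yeast species, produced in E. coli BL21(DE3), purified on glutathione Sepharose and incubated at 10 μg/ml overnight at 4°C on cellulose-bound synthetic 15-mer peptides with cysteines replaced by serines. Binding signal is the normalized, background-subtracted spot intensity averaged over replicates, and its arbitrary units differ between domains.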
# AgBbc1 = target: AgBbc1
# In short: as §1
# AgBem1-D1 = target: AgBem1-D1
# In short: as §1
# AgBzz1-D1 = target: AgBzz1-D1
# In short: as §1
# AgBzz1-D2 = target: AgBzz1-D2
# In short: as §1
# AgCyk3 = target: AgCyk3
# In short: as §1
# AgFus1 = target: AgFus1
# In short: as §1
# AgHof1 = target: AgHof1
# In short: as §1
# AgHse1 = target: AgHse1
# In short: as §1
# AgLsb1 = target: AgLsb1
# In short: as §1
# AgLsb4 = target: AgLsb4
# In short: as §1
# AgMyo5 = target: AgMyo5
# In short: as §1
# AgNbp2 = target: AgNbp2
# In short: as §1
# AgRvs167 = target: AgRvs167
# In short: as §1
# AgSho1 = target: AgSho1
# In short: as §1
# AgSla1-D1-D2 = target: AgSla1-D1-D2
# In short: as §1
# AgSla1-D3 = target: AgSla1-D3
# In short: as §1
# CaAbp1-D1 = target: CaAbp1-D1
# In short: as §1
# CaAbp1-D2 = target: CaAbp1-D2
# In short: as §1
# CaBbc1 = target: CaBbc1
# In short: as §1
# CaBem1-D1 = target: CaBem1-D1
# In short: as §1
# CaBzz1-D1 = target: CaBzz1-D1
# In short: as §1
# CaBzz1-D2 = target: CaBzz1-D2
# In short: as §1
# CaCyk3 = target: CaCyk3
# In short: as §1
# CaFus1 = target: CaFus1
# In short: as §1
# CaHof1 = target: CaHof1
# In short: as §1
# CaHse1 = target: CaHse1
# In short: as §1
# CaLsb1 = target: CaLsb1
# In short: as §1
# CaLsb4 = target: CaLsb4
# In short: as §1
# CaMyo5 = target: CaMyo5
# In short: as §1
# SpBzz1-D2 = target: SpBzz1-D2
# In short: as §1
# SpCyk3 = target: SpCyk3
# In short: as §1
# SpHof1 = target: SpHof1
# In short: as §1
# SpHof1-2 = target: SpHof1-2
# In short: as §1
# SpHof1-3 = target: SpHof1-3
# In short: as §1
# SpHse1 = target: SpHse1
# In short: as §1
# SpLsb1 = target: SpLsb1
# In short: as §1
# SpLsb4 = target: SpLsb4
# In short: as §1
# SpMyo1 = target: SpMyo1
# In short: as §1
# SpNbp2 = target: SpNbp2
# In short: as §1
# SpPex13 = target: SpPex13
# In short: as §1
# SpRvs167 = target: SpRvs167
# In short: as §1
# SpSla1-D1-D2 = target: SpSla1-D1-D2
# In short: as §1
# SpSla1-D3 = target: SpSla1-D3
# In short: as §1
# CaNbp2 = target: CaNbp2
# In short: as §1
# CaRvs167 = target: CaRvs167
# In short: as §1
# CaRvs167-3 = target: CaRvs167-3
# In short: as §1
# CaSho1 = target: CaSho1
# In short: as §1
# CaSla1-D1-D2 = target: CaSla1-D1-D2
# In short: as §1
# CaSla1-D3 = target: CaSla1-D3
# In short: as §1
# ScAbp1 = target: ScAbp1
# In short: as §1
# ScBbc1 = target: ScBbc1
# In short: as §1
# ScBem1-D1 = target: ScBem1-D1
# In short: as §1
# ScBzz1-D1 = target: ScBzz1-D1
# In short: as §1
# ScBzz1-D2 = target: ScBzz1-D2
# In short: as §1
# ScCyk3 = target: ScCyk3
# In short: as §1
# ScFus1 = target: ScFus1
# In short: as §1
# ScHof1 = target: ScHof1
# In short: as §1
# ScHse1 = target: ScHse1
# In short: as §1
# ScLsb1 = target: ScLsb1
# In short: as §1
# ScLsb2 = target: ScLsb2
# In short: as §1
# ScLsb3 = target: ScLsb3
# In short: as §1
# ScLsb4 = target: ScLsb4
# In short: as §1
# ScMyo3 = target: ScMyo3
# In short: as §1
# ScMyo5 = target: ScMyo5
# In short: as §1
# ScNbp2 = target: ScNbp2
# In short: as §1
# ScPex13 = target: ScPex13
# In short: as §1
# ScRvs167 = target: ScRvs167
# In short: as §1
# ScSho1 = target: ScSho1
# In short: as §1
# ScSla1-D1-D2 = target: ScSla1-D1-D2
# In short: as §1
# ScSla1-D3 = target: ScSla1-D3
# In short: as §1
# SpAbp1-D1 = target: SpAbp1-D1
# In short: as §1
# SpBbc1 = target: SpBbc1
# In short: as §1
# SpBzz1-D1 = target: SpBzz1-D1
# In short: as §1
binder,measurement,setting,value
AVPPPPPPPPLPESL,SPOT peptide array binding signal intensity,AgAbp1,8.5
same,SPOT peptide array binding signal intensity,AgBbc1,0.5
same,SPOT peptide array binding signal intensity,AgBem1-D1,≤ 0
same,SPOT peptide array binding signal intensity,AgBzz1-D1,1
same,SPOT peptide array binding signal intensity,AgBzz1-D2,5.5
same,SPOT peptide array binding signal intensity,AgCyk3,≤ 0
same,SPOT peptide array binding signal intensity,AgFus1,2
same,SPOT peptide array binding signal intensity,AgHof1,182
same,SPOT peptide array binding signal intensity,AgHse1,26
same,SPOT peptide array binding signal intensity,AgLsb1,0.5
same,SPOT peptide array binding signal intensity,AgLsb4,3
same,SPOT peptide array binding signal intensity,AgMyo5,188
same,SPOT peptide array binding signal intensity,AgNbp2,18
same,SPOT peptide array binding signal intensity,AgRvs167,0.667
same,SPOT peptide array binding signal intensity,AgSho1,1
same,SPOT peptide array binding signal intensity,AgSla1-D1-D2,≤ 0
same,SPOT peptide array binding signal intensity,AgSla1-D3,2
same,SPOT peptide array binding signal intensity,CaAbp1-D1,1
same,SPOT peptide array binding signal intensity,CaAbp1-D2,1
same,SPOT peptide array binding signal intensity,CaBbc1,≤ 0
same,SPOT peptide array binding signal intensity,CaBem1-D1,1
same,SPOT peptide array binding signal intensity,CaBzz1-D1,951
same,SPOT peptide array binding signal intensity,CaBzz1-D2,158
same,SPOT peptide array binding signal intensity,CaCyk3,≤ 0
same,SPOT peptide array binding signal intensity,CaFus1,2
same,SPOT peptide array binding signal intensity,CaHof1,0.5
same,SPOT peptide array binding signal intensity,CaHse1,4.75
same,SPOT peptide array binding signal intensity,CaLsb1,0.5
same,SPOT peptide array binding signal intensity,CaLsb4,≤ 0
same,SPOT peptide array binding signal intensity,CaMyo5,29
PPPPPPPPPPPLPQS,SPOT peptide array binding signal intensity,SpBzz1-D2,31.2
same,SPOT peptide array binding signal intensity,SpCyk3,1
same,SPOT peptide array binding signal intensity,SpHof1,≤ 0
same,SPOT peptide array binding signal intensity,SpHof1-2,≤ 0
same,SPOT peptide array binding signal intensity,SpHof1-3,≤ 0
same,SPOT peptide array binding signal intensity,SpHse1,21
same,SPOT peptide array binding signal intensity,SpLsb1,4.5
same,SPOT peptide array binding signal intensity,SpLsb4,31
same,SPOT peptide array binding signal intensity,SpMyo1,1470
same,SPOT peptide array binding signal intensity,SpNbp2,2
same,SPOT peptide array binding signal intensity,SpPex13,≤ 0
same,SPOT peptide array binding signal intensity,SpRvs167,124
same,SPOT peptide array binding signal intensity,SpSla1-D1-D2,1.5
same,SPOT peptide array binding signal intensity,SpSla1-D3,≤ 0
LEFRAILFIPKRAPF,SPOT peptide array binding signal intensity,AgAbp1,9
same,SPOT peptide array binding signal intensity,AgBbc1,11.8
same,SPOT peptide array binding signal intensity,AgBem1-D1,198
same,SPOT peptide array binding signal intensity,AgBzz1-D1,30.5
same,SPOT peptide array binding signal intensity,AgBzz1-D2,37
same,SPOT peptide array binding signal intensity,AgCyk3,4
same,SPOT peptide array binding signal intensity,AgFus1,2310
same,SPOT peptide array binding signal intensity,AgHof1,52.8
same,SPOT peptide array binding signal intensity,AgHse1,654
same,SPOT peptide array binding signal intensity,AgLsb1,1.5
same,SPOT peptide array binding signal intensity,AgLsb4,989
same,SPOT peptide array binding signal intensity,AgMyo5,≤ 0
same,SPOT peptide array binding signal intensity,AgNbp2,558
same,SPOT peptide array binding signal intensity,AgRvs167,8.17
same,SPOT peptide array binding signal intensity,AgSho1,850
same,SPOT peptide array binding signal intensity,AgSla1-D1-D2,14
same,SPOT peptide array binding signal intensity,AgSla1-D3,4.25
same,SPOT peptide array binding signal intensity,CaAbp1-D1,56
same,SPOT peptide array binding signal intensity,CaAbp1-D2,58
same,SPOT peptide array binding signal intensity,CaBbc1,68
same,SPOT peptide array binding signal intensity,CaBem1-D1,5
same,SPOT peptide array binding signal intensity,CaBzz1-D1,212
same,SPOT peptide array binding signal intensity,CaBzz1-D2,109
same,SPOT peptide array binding signal intensity,CaCyk3,16.5
same,SPOT peptide array binding signal intensity,CaFus1,5550
same,SPOT peptide array binding signal intensity,CaHof1,6
same,SPOT peptide array binding signal intensity,CaHse1,267
same,SPOT peptide array binding signal intensity,CaLsb1,19
same,SPOT peptide array binding signal intensity,CaLsb4,81
same,SPOT peptide array binding signal intensity,CaMyo5,13.2
same,SPOT peptide array binding signal intensity,CaNbp2,1090
same,SPOT peptide array binding signal intensity,CaRvs167,224
same,SPOT peptide array binding signal intensity,CaRvs167-3,268
same,SPOT peptide array binding signal intensity,CaSho1,2030
same,SPOT peptide array binding signal intensity,CaSla1-D1-D2,49
same,SPOT peptide array binding signal intensity,CaSla1-D3,249
same,SPOT peptide array binding signal intensity,ScAbp1,5
same,SPOT peptide array binding signal intensity,ScBbc1,0.25
same,SPOT peptide array binding signal intensity,ScBem1-D1,18
same,SPOT peptide array binding signal intensity,ScBzz1-D1,25.5
same,SPOT peptide array binding signal intensity,ScBzz1-D2,162
same,SPOT peptide array binding signal intensity,ScCyk3,35
same,SPOT peptide array binding signal intensity,ScFus1,3610
same,SPOT peptide array binding signal intensity,ScHof1,1
same,SPOT peptide array binding signal intensity,ScHse1,1790
same,SPOT peptide array binding signal intensity,ScLsb1,2
same,SPOT peptide array binding signal intensity,ScLsb2,≤ 0
same,SPOT peptide array binding signal intensity,ScLsb3,164
same,SPOT peptide array binding signal intensity,ScLsb4,11.5
same,SPOT peptide array binding signal intensity,ScMyo3,≤ 0
same,SPOT peptide array binding signal intensity,ScMyo5,4
same,SPOT peptide array binding signal intensity,ScNbp2,593
same,SPOT peptide array binding signal intensity,ScPex13,186
same,SPOT peptide array binding signal intensity,ScRvs167,29.2
same,SPOT peptide array binding signal intensity,ScSho1,3570
same,SPOT peptide array binding signal intensity,ScSla1-D1-D2,37.5
same,SPOT peptide array binding signal intensity,ScSla1-D3,94.5
same,SPOT peptide array binding signal intensity,SpAbp1-D1,30
same,SPOT peptide array binding signal intensity,SpBbc1,11.5
same,SPOT peptide array binding signal intensity,SpBzz1-D1,220
same,SPOT peptide array binding signal intensity,SpBzz1-D2,0.5
same,SPOT peptide array binding signal intensity,SpCyk3,10.5
same,SPOT peptide array binding signal intensity,SpHof1,61.5
same,SPOT peptide array binding signal intensity,SpHof1-2,29.5
same,SPOT peptide array binding signal intensity,SpHof1-3,418
same,SPOT peptide array binding signal intensity,SpHse1,1270
same,SPOT peptide array binding signal intensity,SpLsb1,≤ 0
same,SPOT peptide array binding signal intensity,SpLsb4,10
same,SPOT peptide array binding signal intensity,SpMyo1,11
same,SPOT peptide array binding signal intensity,SpNbp2,1170
same,SPOT peptide array binding signal intensity,SpPex13,127
same,SPOT peptide array binding signal intensity,SpRvs167,17.3
same,SPOT peptide array binding signal intensity,SpSla1-D1-D2,≤ 0
same,SPOT peptide array binding signal intensity,SpSla1-D3,66.5
